Source: PubChem
GLD-1 TGE inh: GLD-1-TGE RNA interaction inhibition (C. elegans). Q17339. purified GLD-1 + fluorescein TGE RNA, fluorescence polarization. inhibition, % at 5.96 µM. 320,000 compounds, 0.44% hits. AID 2280;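 active = percent inhibition above a per-plate cutoff, the plate mean of test compounds plus 3 SD, cut at about 30% in these data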
MCL1-BIM inh: inhibitors of human MCL1 binding to BIM-BH3 peptide. Q07820. GST-MCL1 / FITC-Bim-BH3 fluorescence polarization. inhibition, % at 10.9 µM. 320,000 compounds, 0.68% hits;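 active = inhibition above the mean inhibition of all tested compounds plus 3 SD, set per campaign, cut at about 40% in these data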;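 note: higher means more loss of mP so more displacement of Bim peptide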
MEX-5 binding: C. elegans MEX-5 TCR-2 RNA binding activity; MEX-5/FITC-TCR2 RNA binding, fluorescence polarization; active compounds read low; activity score (negative = inhibition of binding), % at 10 µM; 300,000 compounds, 0.38% hits; Q9XUB2;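 active = inhibition past about -25% in most replicates, and total fluorescence under double the plate's negative control median, limit read from the data; inconclusive = replicates evenly split on the limit, or fluorescence at least double controls; inactive = too little inhibition in most replicates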
Target sequence (Q9XUB2 whole entry, looked up): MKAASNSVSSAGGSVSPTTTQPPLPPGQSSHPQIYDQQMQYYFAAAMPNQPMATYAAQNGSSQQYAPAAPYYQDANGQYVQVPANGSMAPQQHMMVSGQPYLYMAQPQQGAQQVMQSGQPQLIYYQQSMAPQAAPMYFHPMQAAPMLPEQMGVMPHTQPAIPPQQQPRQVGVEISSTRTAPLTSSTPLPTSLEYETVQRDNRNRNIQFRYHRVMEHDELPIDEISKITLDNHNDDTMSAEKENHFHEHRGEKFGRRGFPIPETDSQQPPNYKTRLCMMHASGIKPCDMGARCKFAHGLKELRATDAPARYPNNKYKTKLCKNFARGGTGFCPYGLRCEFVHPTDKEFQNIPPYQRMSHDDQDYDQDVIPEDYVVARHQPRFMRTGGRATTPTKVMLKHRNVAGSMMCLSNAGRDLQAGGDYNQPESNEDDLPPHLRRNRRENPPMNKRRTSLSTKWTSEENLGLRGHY
EBV gp42 block: EBV gp42 inhibition; AID 1085; Fluorescence polarization binding assay, mP read-out; 220,000 compounds, 0.42% hits; inhibition, % (tested at 21.74 µM); in the data active = inhibition above about 50%
eLon inh: inhibitors of E. coli Lon protease. P0A9M0. purified E. coli Lon protease, fluorescence polarization. inhibition, % at 7.94 µM. 360,000 compounds, 0.42% hits. AID 602123; in the data active = inhibition above about 13%, passing the limit was not always enough
BCLXL inh: inhibitors of human Bcl-xL. GST-Bcl-xL / FITC-Bim BH3 peptide fluorescence polarization. inhibition, % at 10.9 µM. 320,000 compounds, 0.7% hits. AID 2129;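 active = inhibition above the mean of all tested compounds plus 3 SD, cutoff set per campaign, cut at about 30% in these data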;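 note: inhibitors lower millipolarization by displacing the labeled peptide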
Target sequence (Q07817 whole entry, looked up): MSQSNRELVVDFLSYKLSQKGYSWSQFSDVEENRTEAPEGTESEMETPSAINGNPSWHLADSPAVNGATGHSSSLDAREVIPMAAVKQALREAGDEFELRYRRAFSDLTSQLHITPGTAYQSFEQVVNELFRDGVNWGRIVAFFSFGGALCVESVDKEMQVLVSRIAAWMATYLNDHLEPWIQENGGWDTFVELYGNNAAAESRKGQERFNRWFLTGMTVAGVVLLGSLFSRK
BCLXL inh confirm: counter-screen for MCL1 inhibitors: confirmation of human Bcl-xL inhibitors; 1,700 compounds, 54% hits; inhibition, % at 10.9 µM; GST-Bcl-xL / FITC-Bim BH3 peptide FP binding; shares compounds with MCL1-BIM inh; AID 2166;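 active = inhibition above a cutoff equal to the mean inhibition of all tested compounds plus 3 SD, cut at about 30% in these data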
MCL1 BIM confirm: confirmation of human MCL1 and BIM-BH3 interaction inhibitors; 1,700 compounds, 61% hits; AID 2168; inhibition, % at 10.9 µM; shares compounds with MCL1-BIM inh; GST-MCL1 / FITC-Bim-BH3 fluorescence polarization;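 active = inhibition above the average of all tested compounds plus 3 SD, cut at about 40% in these data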
Large screens that a line does not name were inactive (follow-up assays come after a bar, where shown). In the library only some 1.5% were active in any assay of this set; here they are far more common.

O=S(=O)(c1ccc(Br)cc1Cl)N1CCN(CCO)CC1	none
CCc1oc(C(=O)O)cc1CN(CC)CC	none
O=C(NC(=S)Nc1cccc2c(O)cccc12)c1ccccc1[N+](=O)[O-]	MCL1-BIM inh 48, BCLXL inh 31 (no result: EBV gp42 block) | BCLXL inh confirm inactive | MCL1 BIM confirm inactive
O=C(N/N=C/c1cc(Cl)cc(Cl)c1O)c1ccncc1	GLD-1 TGE inh 67, MCL1-BIM inh 56, EBV gp42 block 57, BCLXL inh 72 | BCLXL inh confirm 67 | MCL1 BIM confirm 67
Cn1c(N)c(C(=O)CSc2nc(C3CC3)n(-c3ccccc3)n2)c(=O)[nH]c1=O	MCL1-BIM inh 69.3 (no result: MEX-5 binding, EBV gp42 block) | BCLXL inh confirm inactive | MCL1 BIM confirm inactive
CC(C(=O)O)N1C(=O)/C(=C/C=C/c2ccco2)SC1=S (stereo unspecified)	MCL1-BIM inh 83, MEX-5 binding -87, BCLXL inh 50 (no result: EBV gp42 block) | BCLXL inh confirm 58 | MCL1 BIM confirm 87
O=C(O)/C(=C\c1ccc(Cl)c([N+](=O)[O-])c1)c1ccc(S(=O)(=O)N2CCCC2)s1	MCL1-BIM inh 43 (no result: MEX-5 binding, EBV gp42 block) | BCLXL inh confirm inactive | MCL1 BIM confirm 49
COc1ccc([N+](=O)[O-])cc1NC(=O)C1CCCO1 (stereo unspecified)	none
COc1ccccc1NC(=O)COC(=O)c1cc2c(s1)CCC2	none (no result: GLD-1 TGE inh, MCL1-BIM inh, MEX-5 binding, EBV gp42 block, BCLXL inh)
CC(C)(C)OC(=O)NCCCCC1=CC2=CC(=O)C(C)(OC(=O)c3cnc4ccccc4n3)C(=O)C2=CO1 (stereo unspecified)	GLD-1 TGE inh 89, MCL1-BIM inh 58, MEX-5 binding -28, BCLXL inh 59 (no result: EBV gp42 block, eLon inh) | BCLXL inh confirm 39 | MCL1 BIM confirm 52
Cc1ccccc1Nc1cc2ccccc2c(=O)[nH]1	GLD-1 TGE inh 50, MCL1-BIM inh 81, BCLXL inh 82 | BCLXL inh confirm 85 | MCL1 BIM confirm 93
CCCCCn1c(N)c(-c2nc3ccccc3s2)c2c([N+](=O)[O-])nn(CC)c(=O)c21	none
O=C(Nc1ccc([N+](=O)[O-])cc1)c1ccc(S(=O)(=O)N2CCCC2)cc1	MCL1-BIM inh 58.2 (no result: EBV gp42 block) | BCLXL inh confirm inactive | MCL1 BIM confirm inactive
COC(=O)CCC(=O)OC1(C)C(=O)C=C2C=C3CCCN3C=C2C1=O (stereo unspecified)	MCL1-BIM inh 48 | BCLXL inh confirm 33 | MCL1 BIM confirm inactive
Nc1ccc2nc(-c3ccccc3)c(-c3ccccc3)nc2c1	GLD-1 TGE inh 73, MCL1-BIM inh 60, MEX-5 binding -40, BCLXL inh 49 (no result: EBV gp42 block) | BCLXL inh confirm 63 | MCL1 BIM confirm 54
CCCCC1=CC2=CC(=O)C(C)(OC(=O)c3ccco3)C(=O)C2=CO1 (stereo unspecified)	GLD-1 TGE inh 62, MCL1-BIM inh 49, MEX-5 binding -36, BCLXL inh 43 (no result: EBV gp42 block, eLon inh) | BCLXL inh confirm 33 | MCL1 BIM confirm 62
CCC1(C)Cc2c(sc3nc(SC)[nH]c(=S)c23)CO1 (stereo unspecified)	GLD-1 TGE inh 32, MCL1-BIM inh 57, BCLXL inh 50 (no result: EBV gp42 block, eLon inh) | BCLXL inh confirm inactive | MCL1 BIM confirm inactive
CC(C)(C)OC(=O)N1CC=C2C(C#N)=C(N)C(C#N)(C#N)[C@H](c3cccnc3)[C@H]2C1	GLD-1 TGE inh 36.5, MCL1-BIM inh 66.7, MEX-5 binding -28.0, BCLXL inh 53.2 | BCLXL inh confirm 45.3 | MCL1 BIM confirm 47.2
CC[C@@]12C(=O)N(c3cccc(F)c3)C(=O)N1[C@H](c1ccc(Cl)cc1)[C@@H]1C(=O)N(C3CCCCC3)C(=O)[C@@H]12	none (no result: EBV gp42 block)
Nc1ccc(S(=O)(=O)NC2(C(F)(F)F)NC(=O)N(c3ccccc3F)C2=O)cc1 (stereo unspecified)	none (no result: EBV gp42 block)
CN1C(=O)N(C)C2(c3ccccc3)Nn3c(s/c(=C/c4ccccc4F)c3=O)=NC12c1ccccc1 (stereo unspecified)	none (no result: eLon inh)
Cc1cccc(C)c1NC(=O)C(C)Sc1n[nH]c(-c2ccncc2)n1 (stereo unspecified)	none (no result: EBV gp42 block)
CCCCC1=CC2=CC(=O)C(C)(OC(=O)CCC(=O)OC)C(=O)C2=CO1 (stereo unspecified)	GLD-1 TGE inh 54, MCL1-BIM inh 62, MEX-5 binding -27, BCLXL inh 42 (no result: EBV gp42 block, eLon inh) | BCLXL inh confirm inactive | MCL1 BIM confirm 51
COC(=O)C1=C(O)/C(=C\c2ccc(CNS(=O)(=O)c3ccccc3)o2)N=C1C	MCL1-BIM inh 48.4, BCLXL inh 44.8 | BCLXL inh confirm 30.7 | MCL1 BIM confirm 54.3
C=CC1=C2C=C(C3CC3)N(CC3CC3)C=C2C(=O)C(C)(OC(=O)c2ccco2)C1=O (stereo unspecified)	none (no result: EBV gp42 block)
CCOc1ccc(Br)cc1C1=NN(C(C)=O)C(c2ccc([N+](=O)[O-])s2)O1 (stereo unspecified)	none (no result: GLD-1 TGE inh, MCL1-BIM inh, EBV gp42 block, BCLXL inh)
COCCN(C(=O)CSc1nc2ccccc2s1)c1c(N)n(Cc2ccccc2)c(=O)[nH]c1=O	none (no result: GLD-1 TGE inh, MCL1-BIM inh, MEX-5 binding, EBV gp42 block, BCLXL inh)
Brc1ccc(C2Nc3cccc4cccc(c34)N2)cc1	none (no result: GLD-1 TGE inh, MCL1-BIM inh, MEX-5 binding, EBV gp42 block, BCLXL inh)
CC(C)(C)OC(=O)NCCCCC1=CC2=CC(=O)C(C)(OC(=O)c3ccco3)C(=O)C2=CO1 (stereo unspecified)	GLD-1 TGE inh 49, MCL1-BIM inh 61 (no result: EBV gp42 block, eLon inh) | BCLXL inh confirm inactive | MCL1 BIM confirm inactive
Cc1ccc(C(=O)NC(=S)NNS(=O)(=O)c2ccc(C)cc2)cc1	none
c1ccc(-c2ccc3ccccc3n2)cc1	none (no result: EBV gp42 block)
O=c1c(O)cccc2cc(O)c(O)c(O)c12	MCL1-BIM inh 109.1, MEX-5 binding -36.7, EBV gp42 block 81.8, BCLXL inh 86.1 | BCLXL inh confirm 85.4 | MCL1 BIM confirm 103.4
Cc1cc(C)c(S(=O)(=O)N2CCN(c3ccccn3)CC2)c(C)c1	none (no result: GLD-1 TGE inh, MCL1-BIM inh, MEX-5 binding, EBV gp42 block, BCLXL inh)
CCOC(=O)C1=C(N)Oc2cc(O)ccc2C1c1ccc(C)cc1 (stereo unspecified)	none (no result: EBV gp42 block)
Nc1nc2c(ncn2[C@@H]2O[C@H](CNC(=O)[C@H](N)Cc3cncn3COCc3ccccc3)[C@@H](O)[C@H]2O)c(=O)[nH]1	none (no result: GLD-1 TGE inh, MCL1-BIM inh, MEX-5 binding, EBV gp42 block, BCLXL inh)
Cc1cc(Br)cn2c(Cc3cccc(F)c3)c(-c3ccc(C#N)cc3)nc12	none (no result: GLD-1 TGE inh, MCL1-BIM inh, MEX-5 binding, EBV gp42 block, BCLXL inh)
Cc1ccc(C(=O)N/C(=C\c2ccc(-c3ccccc3[N+](=O)[O-])o2)C(=O)NCCCN(C)C)cc1	GLD-1 TGE inh 51.3, MCL1-BIM inh 79.7, MEX-5 binding -26.6, BCLXL inh 75.9 (no result: EBV gp42 block) | BCLXL inh confirm inactive | MCL1 BIM confirm inactive
CCC(=O)OC1(C)C(=O)C=C2C=C(c3ccc(C#N)cc3)OC=C2C1=O (stereo unspecified)	none (no result: EBV gp42 block)
COc1ccc(C(=O)NCCn2ccc3ccccc32)cc1OC	none
Cc1ccc(CSc2nnc(CNc3ccc(F)cc3)o2)cc1	none
O=C(Nc1ccc(F)c(Cl)c1)c1ccc2sc([C@H]3C[C@H](O)[C@@H](CO)O3)nc2c1	none (no result: GLD-1 TGE inh, MCL1-BIM inh, MEX-5 binding, EBV gp42 block, BCLXL inh)
O=c1nc2s/c(=C\c3ccco3)c(=O)n2nc1Cc1ccc(F)cc1	MCL1-BIM inh 53 | BCLXL inh confirm inactive | MCL1 BIM confirm 68
O=C(Cn1c(=O)n(Cc2ccco2)c(=O)c2c3c(sc21)CCCCC3)c1ccccc1	MCL1-BIM inh 43 | BCLXL inh confirm inactive | MCL1 BIM confirm inactive
O=C(NCCCO)c1ccc2nc(-c3ccco3)c(-c3ccco3)nc2c1	none (no result: GLD-1 TGE inh, MCL1-BIM inh, MEX-5 binding, BCLXL inh)
CC1CCCN(CC(O)COc2ccc(S(=O)(=O)N3CCCC3)cc2[N+](=O)[O-])C1 (stereo unspecified)	MCL1-BIM inh 54 (no result: MEX-5 binding, EBV gp42 block) | BCLXL inh confirm inactive | MCL1 BIM confirm inactive
CCc1cc[n+](-c2nc3ccccc3nc2[N-]S(=O)(=O)c2ccc(Br)s2)cc1	MCL1-BIM inh 94, MEX-5 binding inconclusive, EBV gp42 block 58, BCLXL inh 83 | BCLXL inh confirm 71 | MCL1 BIM confirm 87
